Growth data for 22 compounds are collected here from PubChem BioAssay (NCI).

About 83,000 compounds went through this panel and 20% of them were active in at least one assay; those are over-represented in the sample as a whole.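 Testing used 96-well plates and a 48-hour single-concentration exposure. Example: -40 means 40% of the starting cells died.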 Values without a mark were called inactive. Active and inactive are the calls of the source. Rule for the calls: active = growth percent below 10; inactive = the rest.

Holding throughout (experiment): NCI-60 one-dose screen, 48 h (100 = growth as untreated, 0 = no growth, -100 = all killed)
What all share (conditions): 10 µM unless noted

For assay [1], the system named is SNB-75 CNS.
Assay [2] deals with SNB-19 CNS.
The subject of assay [3] is SK-MEL-5 melanoma.
Assay [4] has as its system UACC-62 melanoma.
Assay [5] deals with LOX IMVI melanoma.
In assay [6] the test system is SK-MEL-28 melanoma.
The subject of assay [7] is PC-3 prostate.
Assay [8] relates to SK-MEL-2 melanoma.
Assay [9] concerns U251 CNS.

Consider `Clc1ccccc1[C@@H]1C[C@@H]2Cc3cc(Br)c4ccccc4c3N1O2`, for which the growth in [1] is 4.57% (active); in [2], 38.2%; in assay [3], 30.2%; in assay [4], 24.4%; in [5], 37%; in assay [6], 47.5%.

`Cc1cc(Cl)ccc1Nc1nc(C(F)(F)F)ccc1C(=O)NCC(=O)N/N=C/c1c(Cl)cccc1Cl`: the growth in assay [1] was 97.7%; in assay [2], 90.5%; in [7] it was -16.1% (active); in assay [3], 70.5%; in [4] it was 63%; in assay [5] it was 56.3%. The growth in assay [6] was 85.7%; in assay [8], 98.2%.

Turning to `O=C1NCC(Nc2ccc(Br)cc2Cl)C(=O)N1` (stereo not drawn), the growth in assay [1] is 91%; in assay [2], 102%; in [9], 123%; in assay [3], 104%; in assay [5], 105%; in assay [6], 110%.

`O=c1c(O)cccn1CCCNCCCN(CCCn1cccc(O)c1=O)CCCn1cccc(O)c1=O`: the growth in [1] was 104%; in [2], 99.8%; in [9], 93.8%; in assay [3] it was 105%; in [4], 100%; in [5] it was 83.8%. Besides, the growth in assay [6] was 116%; in assay [8], 122%.

Turning to `CC(C)c1ccc(C(=O)Nc2sc3c(CN(C)C)c(O)ccc3c2C(N)=O)cc1`, the growth in [1] is 48.5%; in assay [2], 84.4%; in assay [9] it was 34.3%; in assay [3], 88.3%; in assay [4], 104%; in assay [5] it was -88.3% (active). Besides, the figures for the growth in [6] and in assay [8] were 84.2% and 96.4%, respectively.

As to `O=C(/C(=N/O)S(=O)(=O)c1ccccc1)c1cccs1`, the growth was 92.6% in assay [1]; 100% in assay [2]; 97.7% in assay [7]; 104% in [4]; 111% in [6].

For `O=[N+]([O-])c1ccc(N/N=C/c2c(O)ccc3ccccc23)nc1`, the growth in [1] was 69.3%; in assay [2] it was 62.7%; in assay [9] it was 35.8%; in assay [3] it was 40%; in assay [5], 21%; in assay [6], 64.8%.

For `c1coc([C@@H]2C[C@@H]3Cc4ccc5ccccc5c4N2O3)c1`, the growth in assay [1] was 89.2%; in assay [2], 104%; in assay [9] it was 102%; in [3], 101%; in [4], 103%; in assay [5], 103%. For the same compound, in assay [6], the growth was 111%.

For `COc1ccc(-c2cc(Cc3cccs3)c(=O)n(Cn3cncn3)n2)cc1`, the growth in assay [1] is 106%; in [2], 91.8%; in assay [3], 92.9%; in assay [4], 86.2%; in [5], 98%; in [6] it was 108%.

`NCCCc1nnc(CCC(=O)c2nc3ccccc3[nH]2)o1`: the growth is 90.8% in assay [1]; 102% in [2]; 102% in [9]; 108% in [3]; 90.2% in assay [4]; 90.9% in assay [5]. In addition, the growth in [6] was 105%.

Regarding `CCCCOc1ccc(C(C)(C)c2ccc(OCCCC)cc2)cc1`, the growth in assay [1] is 97.6%; in assay [2], 108%; in assay [7] it was 99.9%; in assay [3], 111%; in assay [4] it was 106%; in assay [5] it was 101%. Further, the values for the growth in assay [6] and in [8] were 107% and 96.9%, respectively.

Regarding `COc1ccc(-c2nc3sccn3c2-c2ccnc(S(C)(=O)=O)n2)cc1`, the growth was 61.1% in assay [1]; 64.2% in assay [2]; 94.4% in assay [9]; 98.9% in [3]; 77.1% in [4]; 68.8% in assay [5]. In addition, the growth in assay [6] was 43.7%; in [8], 100%.

As for `COC(=O)CCC1=C(C)C(C)=N/C1=C\c1[nH]c(-c2ccc[nH]2)cc1OC`, the growth is -34.9% (active) in assay [1]; 35% in assay [2]; -22.9% (active) in [9]; -91.5% (active) in assay [3]; -55.5% (active) in assay [5]; 10.7% in assay [6].

For the compound `C[N+]1(CCC[N+]2(C)C[C@@H]3[C@H](C2)[C@@H]2C=C[C@H]3C2)CCOCC1` (stereo partly drawn), the growth was 103% in [1]; 107% in assay [2]; 109% in assay [9]; 106% in assay [3]; 97.7% in [4]; 96% in [5]. Further, the growth in assay [6] was 109%.

As for `CCC(O)C(C)(C)C` (stereo not drawn), the growth in [1] was 108%; in assay [2] it was 109%; in [7], 108%; in assay [3], 113%; in [4] it was 104%; in assay [5], 93%. Besides, the figures for the growth in assay [6] and in assay [8] were 121% and 129%, respectively.

Take `Cc1cc(C)n2nc(SCC(=O)Nc3sc4c(c3C(N)=O)CCC4)nc2n1`: the growth in assay [1] is 115%; in assay [2], 102%; in [9], 99.3%; in assay [3], 99%; in assay [4], 80.5%; in assay [5] it was 105%. Besides, the growth was 137% in assay [6] and 65% in [8].

Consider `O=C(Cn1ccnc1)NC(c1ccccc1)c1ccccc1`, for which the growth is 73.4% in [1]; 95.1% in assay [2]; 101% in assay [9]; 99.8% in [3]; 89.7% in assay [4]; 98% in assay [5]. Moreover, the growth in assay [6] is 98.2%; in [8] it was 106%.

As to `C[n+]1c2ccccc2c(Nc2ccc(N3CCCCC3)cc2)c2[nH]c3ccccc3c21`, the growth is -94% (active) in [1]; -89.8% (active) in [2]; -98% (active) in assay [9]; -98.3% (active) in assay [3]; -97.8% (active) in assay [4]; -86.2% (active) in assay [5]. Also, the growth is -98.9% (active) in assay [6] and -97.9% (active) in assay [8].

Consider `COc1ccc2nccc(/C=C/c3ccnc4ccc(OC)cc34)c2c1`, for which the growth was 102% in assay [1]; 109% in [2]; 107% in assay [9]; 116% in assay [3]; 109% in assay [4]; 106% in assay [5]. Besides, the growth is 92.8% in [6] and 112% in assay [8].

As to `O=C(CCc1nnc(SCc2ccccc2)s1)c1nc2ccccc2[nH]1`, the growth was 90.5% in [1]; 93.2% in [2]; 89.6% in [9]; 99.4% in [3]; 84.8% in [4]; 80.8% in assay [5]. In addition, the growth in assay [6] is 108%.

Consider `COc1ccc(OC)c2c1[nH]c(=O)c1c3ccccc3cn21`, for which the growth in assay [1] is -77.2% (active); in [2] it was -48.4% (active); in assay [9] it was -97% (active); in [3], -98.8% (active); in [4] it was -100% (active); in assay [5] it was -84.8% (active). In addition, the growth in assay [6] was -83.8% (active); in assay [8] it was -56.8% (active).

In the case of `O=C(CCc1nnc(Cn2ccnc2)o1)c1nc2ccccc2[nH]1`, the growth in assay [1] is 97.9%; in [2], 108%; in assay [9] it was 110%; in assay [3], 104%; in assay [4], 91%; in [5], 90.4%. In addition, the growth in assay [6] was 116%.
